# ChEMBL document CHEMBL3988442, “University of Dundee, Small-Polar-MMV Screening Library” (2021)
# The whole screen tested about 66,000 compounds, of which about 960 (1.5%) showed an effect of 50% or more. The entries come from a sample that favours strong results as a whole.
# Test system: Trypanosoma brucei
# Assay: Trypanosoma brucei 72 hour study
# Format: functional, organism-based
# Parameters: scale not given: in the data most compounds retested in dose-response had high values
smiles,measurement,setting,value
O=C(COC[C@H]1CC[C@H]2[C@H](CCN2c2ccccn2)O1)N1CCCC1.O=C(O)C(F)(F)F,Percent Effect,"30 µM, 30.03 µM",-34.45%
O=C(COCC1CC[C@H]2[C@H](CCN2c2ncccn2)O1)N1CCCC1.O=C(O)C(F)(F)F (stereo partly specified),Percent Effect,"30 µM, 30.03 µM",-11.45%
O=C(COC[C@H]1CC[C@H]2[C@H](CCN2c2ncccn2)O1)N1CCCC1.O=C(O)C(F)(F)F,Percent Effect,"30 µM, 30.03 µM",52.31%
O=C(CC1CC1)N1CCC2(CC1)CN(c1cccnc1)C(=O)CO2.O=C(O)C(F)(F)F,Percent Effect,"30.3 µM, […]",-59.01%
CCOc1ncccc1C(=O)N1CCC(Nc2ccc(C)nn2)CC1,Percent Effect,"30.3 µM, […]",1.842%
same,Percent Effect,"10 mM, 10 mM as filed; unlikely as a test dose",-20.5%
CN(C)S(=O)(=O)N1C[C@H]2C[C@H](C(=O)Nc3cccnc3)[C@@H](C1)O2,Percent Effect,"30.3 µM, […]",-739.2%
N#Cc1c(C2CC2)cc(-c2ccc(F)c(F)c2)nc1N,Percent Effect,"30.3 µM, […]",-90.74%
N#Cc1c(C2CC2)cc(-c2ccc(O)cc2)nc1N,Percent Effect,"30 µM, 30.03 µM",17.72%
COc1ccc(-c2cc(C3CC3)c(C#N)c(N)n2)cc1F,Percent Effect,"30.3 µM, […]",93.34%
CN(C)CCO[C@@H]1CC[C@H]2[C@H]1OCCN2C(=O)c1ccc(F)cc1.O=C(O)C(F)(F)F,Percent Effect,"30.3 µM, […]",-19.82%
CN(C)c1cc(CNC(=O)Nc2ccc(N3CCCC3)nc2)ccn1,Percent Effect,"30.3 µM, […]",18.28%
O=C(CC1CCC2(CC1)CCN(Cc1cccnc1)CC2)N1CC=CC1.O=C(O)C(F)(F)F.O=C(O)C(F)(F)F,Percent Effect,"30.3 µM, […]",-37.26%
O=C(C1CCOC1)N1CCC2(CCN(Cc3nccs3)C2)CC1 (stereo unspecified),Percent Effect,"30 µM, 30.03 µM",6.218%
O=C(C1CCOC1)N1CCC2(CCN(Cc3nccs3)CC2)CC1 (stereo unspecified),Percent Effect,"30 µM, 30.03 µM",55.49%
O=C(C1CCOCC1)N1CCC2(CCN(Cc3nccs3)CC2)CC1.O=C(O)C(F)(F)F,Percent Effect,"30 µM, 30.03 µM",11.85%
CCn1cc(C(=O)N2C[C@H]3C[C@H](Oc4ccccc4)C[C@H]3C2)cn1,Percent Effect,"30.3 µM, […]",7.287%
CS(=O)(=O)NCc1nnc2n1CCN(Cc1cccnc1)C2,Percent Effect,"30.3 µM, […]",-308.6%
CS(=O)(=O)NCc1nnc2n1CCN(Cc1ccccn1)C2,Percent Effect,"30.3 µM, […]",73.82%
CS(=O)(=O)NCc1nnc2n1CCN(Cc1ccncc1)C2,Percent Effect,"30.3 µM, […]",-346.7%
CC(C)=CCN1C(=O)[C@H]2CC[C@@H]1CN(c1ncccc1C(N)=O)C2,Percent Effect,"30 µM, 30.03 µM",2.727%
CC1c2ncc(CNC(=O)C3CC3)n2CCN1Cc1nccs1.O=C(O)C(F)(F)F (stereo unspecified),Percent Effect,"30.3 µM, […]",-11.04%
CC(C)(C)n1ncc2c(=O)[nH]c(NC3CC=CC3)nc21,Percent Effect,"30 µM, 30.03 µM",100.8%
CC(C)(C)n1ncc2c(=O)[nH]c(N3CC(O)C3)nc21,Percent Effect,"30 µM, 30.03 µM",18.67%
CN1CC(Nc2nc3c(cnn3C(C)(C)C)c(=O)[nH]2)CCC1=O (stereo unspecified),Percent Effect,"30 µM, 30.03 µM",-21.89%
Cc1ncc(CN2CCC(N(C)Cc3noc(C4CC4)n3)C2)s1 (stereo unspecified),Percent Effect,10 µM,-20.3%
CC(Cn1cccn1)NC(=O)NCc1cccnc1 (stereo unspecified),Percent Effect,10 µM,-30.88%
O=C(O)C(c1ccc2c(c1)OCCO2)N1CCC(N2CCSCC2)CC1 (stereo unspecified),Percent Effect,"30 µM, 30.03 µM",-29.57%
CN(Cc1nc(N)c2ccccc2n1)CC1CCCN1c1cccnn1 (stereo unspecified),Percent Effect,"30 µM, 30.03 µM",4.932%
Cc1nc(CN(C)CC2CCCN2c2cccnn2)nc2ccccc12 (stereo unspecified),Percent Effect,"30.3 µM, […]",101.1%
Cc1nc2ccccc2nc1CN(C)CC1CCCN1c1cccnn1 (stereo unspecified),Percent Effect,"30 µM, 30.03 µM",-12.68%
Cc1nn(C)c(N(C)C)c1CNCCOc1ccc2c(c1)OCO2.Cl,Percent Effect,10 µM,-62.44%
Cc1cccc(CN2C(=O)CCC23CCN(C(=O)NC(C)C)CC3)n1.O=C(O)C(F)(F)F,Percent Effect,"30.3 µM, […]",-47.32%
Cc1ccc(-c2cc(C3CCNCC3)nc(C)n2)cc1.Cl,Percent Effect,"30.3 µM, […]",86.87%
CC(C)(C)Nc1nc(-c2cccnc2)c(-c2ccnc(NCCO)n2)s1,Percent Effect,"30.3 µM, […]",94.16%
Cc1nn(C)c(C)c1-c1cc(-c2cnn(C)c2C2CC2)c(C#N)c(N)n1,Percent Effect,"30.3 µM, […]",20.75%
O=C(c1c(O)cc(F)cc1F)N1CCc2cnccc21,Percent Effect,"30 µM, 30.03 µM",-42.5%
COc1ccc(CN2CCc3nc4ccsc4c(=O)n3CC2)c(C)c1C,Percent Effect,"30.3 µM, […]",7.671%
Cc1nc(C)c(C(=O)N2Cc3ccccc3OCC2CN(C)C)o1.Cl.Cl (stereo unspecified),Percent Effect,"30.3 µM, […]",-20.04%
Cl.Fc1cccc(F)c1Cn1c(C2CCNCC2)cc2cccnc21,Percent Effect,"30.3 µM, […]",90.9%
N#Cc1cccc(CN2CC[C@@H]3[C@@H]2CC(=O)N3Cc2cccnc2)c1.O=C(O)C(F)(F)F.O=C(O)C(F)(F)F,Percent Effect,"30 µM, 30.03 µM",-2.932%
Cc1cc(C(=O)N2CCN(c3nc4c(C(C)C)cccc4s3)CC2)no1,Percent Effect,"30 µM, 30.03 µM",-24.13%
CN1CCC(c2n[nH]cc2-c2ccnc(N)c2)C1 (stereo unspecified),Percent Effect,"30.3 µM, […]",-5.978%
Fc1cccc(N2CCCC3(CN(Cc4ccncc4)CCO3)C2)c1.O=C(O)C(F)(F)F.O=C(O)C(F)(F)F.O=C(O)C(F)(F)F (stereo unspecified),Percent Effect,"30 µM, 30.03 µM",7.874%
Nc1ncc(-c2ccc(F)cc2)c(C2CCCNC2)n1 (stereo unspecified),Percent Effect,"30.3 µM, […]",1.475%
Cc1cnc(N2CCCC3(COCCN(c4nccs4)C3)C2)nc1 (stereo unspecified),Percent Effect,"30.3 µM, […]",-22.75%
O=c1c(CN2CC3CCCN3C[C@@H]2CCO)coc2ccc(Cl)cc12 (stereo partly specified),Percent Effect,"30.3 µM, […]",-20.01%
COc1ccccc1NC(=O)NCCCn1nc2ccccn2c1=O,Percent Effect,"30.3 µM, […]",-15.65%
Cc1nn(C(C)C)c(C)c1CN1CCN(C2CCCCC2)C(=O)C1.O=C(O)CC(O)(CC(=O)O)C(=O)O,Percent Effect,"30.3 µM, […]",-4.336%
CCOCc1cc(CN2CCn3c(CO)nnc3C2)ccc1OC.O=C(O)CC(O)(CC(=O)O)C(=O)O,Percent Effect,"30.3 µM, […]",-50.73%
O=C(O)C(F)(F)F.O=C(O)C(F)(F)F.c1cnc(N2CCC3(CCN(CC4CC4)CC3)CC2)nc1,Percent Effect,"30.3 µM, […]",8.512%
CCS(=O)(=O)N1Cc2ccccc2CC1C(=O)OCc1cc(C)no1 (stereo unspecified),Percent Effect,"30 µM, 30.03 µM",-34.32%
CNCCNc1ccc(-c2nc(-c3cccc(OC)c3OC)no2)cn1,Percent Effect,"30 µM, 30.03 µM",17.24%
Cc1ccc(NC2CCN(C(=O)c3ccsc3)CC2)nn1,Percent Effect,"30 µM, 30.03 µM",-24.89%
Cc1cccc(CN(Cc2cccnc2)C2CC(C)(C)NC(C)(C)C2)n1.O=C(O)CC(O)(CC(=O)O)C(=O)O,Percent Effect,"30.3 µM, […]",-21.3%
O=C(Nc1ccccn1)NC1CCN(c2ccccc2OC(F)F)C1 (stereo unspecified),Percent Effect,"30 µM, 30.03 µM",-33.53%
Fc1cnc(N2CCCC3(COCCN(c4nccs4)C3)C2)nc1.O=C(O)C(F)(F)F.O=C(O)C(F)(F)F (stereo unspecified),Percent Effect,"30 µM, 30.03 µM",60.81%
CCCc1ccc(N2CCN(Cc3nc4ccccc4n3C)CC2)cc1,Percent Effect,"30 µM, 30.03 µM",90.43%
Fc1ccc(CN2CCC(F)(F)C3(CCN(c4cnccn4)C3)C2)cc1.O=C(O)C(F)(F)F.O=C(O)C(F)(F)F (stereo unspecified),Percent Effect,"30.3 µM, […]",93.17%
Cc1cccc(Cc2nc3c([nH]2)CCCNC3=O)c1,Percent Effect,"30 µM, 30.03 µM",-3.182%
CCn1ccnc1C1CCN(Cc2cccc(C)n2)CC1,Percent Effect,"30 µM, 30.03 µM",-34.54%
Cl.Cn1ccnc1Sc1ccc(N)cn1,Percent Effect,"30 µM, 30.03 µM",-0.5458%
CCCN(C(=O)c1cccnc1)c1nc2c(s1)CCc1c-2cnn1C,Percent Effect,"30.3 µM, […]",48.91%
O=C(NCCC1COc2ccccc2O1)c1ccc(N2CC(O)C2)nc1 (stereo unspecified),Percent Effect,"30 µM, 30.03 µM",57.01%
OC1(CN2CCC(Oc3cccc(C(F)(F)F)c3)CC2)CNCCOC1 (stereo unspecified),Percent Effect,"30 µM, 30.03 µM",-13.41%
CCN1CCCC(O)(c2nc(C)c(CCOc3ccccc3F)s2)CC1 (stereo unspecified),Percent Effect,"30.3 µM, […]",-7.056%
CSc1ccc(-c2nc(CN3CCC(C(N)=O)CC3)c(C)o2)cc1,Percent Effect,"30 µM, 30.03 µM",22.66%
CC1=Nc2c(c(=O)[nH]n2C2CCCC2)C(c2ccc(O)cc2)S1 (stereo unspecified),Percent Effect,"30 µM, 30.03 µM",-3.6%
FC1(F)CCN(Cc2ccncc2)CC12CCN(c1cnccn1)C2.O=C(O)C(F)(F)F.O=C(O)C(F)(F)F.O=C(O)C(F)(F)F (stereo unspecified),Percent Effect,"30.3 µM, […]",6.608%
COCCN1CCn2c(CN(C)C(C)C)cnc2C1.O=C(O)C(F)(F)F.O=C(O)C(F)(F)F,Percent Effect,"30.3 µM, […]",0.5782%
CSc1sc(NC(=O)C2CCCN(C(N)=O)C2)nc1C (stereo unspecified),Percent Effect,"30 µM, 30.03 µM",-35.12%
Cn1cnnc1S(=O)(=O)C1CCN(S(=O)(=O)c2ccc(F)c(Cl)c2)CC1,Percent Effect,"30 µM, 30.03 µM",73.39%
CN1CCCC[C@@H]2[C@H]1[C@@H](c1ccccc1)CCN2C(=O)c1ccccc1,Percent Effect,"30.3 µM, […]",97.59%
COc1ncccc1C(=O)N1CC[C@H]2C[C@@H](c3nccs3)O[C@@H]2C1,Percent Effect,"30 µM, 30.03 µM",-31.44%
Cc1ncsc1C(=O)N1CC[C@@]2(O)CCN(C(=O)N3CCCC3)C[C@H]2C1,Percent Effect,"30.3 µM, […]",-70.48%
Cc1ccc(-c2cc(C(F)(F)F)nc(N3CCOCC3)n2)s1,Percent Effect,"30 µM, 30.03 µM",-24.17%
CS(=O)(=O)NCc1cncc2c1CCN(C(=O)N1CCCC1)C2.Cl,Percent Effect,"30.3 µM, […]",-11.25%
COc1ccc(CC(=O)N2Cc3nccn3CC(CN(C)C)C2)cc1.O=C(O)C(F)(F)F (stereo unspecified),Percent Effect,"30 µM, 30.03 µM",-47.37%
Cl.c1ccc(-c2ccc(C3CNCCO3)nc2)cc1 (stereo unspecified),Percent Effect,"30 µM, 30.03 µM",-8.657%
CC(C)(C)c1ccc(CN2C[C@H]3C[C@H](O)C[C@H]3C2)c(OCC(N)=O)c1,Percent Effect,"30.3 µM, […]",-6.506%
COc1cc(CNC(C)c2ccc(F)c(F)c2)cc2c1OCCO2.O=C(O)C(=O)O (stereo unspecified),Percent Effect,"30.3 µM, […]",100.7%
CCCc1cc(C(=O)N2C[C@H]3CC=C(C)C[C@H]3C2)ccn1,Percent Effect,"30.3 µM, […]",56.41%
FC1(F)CCN(Cc2ccccn2)CC12CCN(c1ncccn1)C2.O=C(O)C(F)(F)F (stereo unspecified),Percent Effect,"30.3 µM, […]",-64.14%
CN1CCN(Cc2cnc3n2CCN(Cc2cccnc2)CC3)CC1.O=C(O)C(F)(F)F.O=C(O)C(F)(F)F.O=C(O)C(F)(F)F,Percent Effect,"30.3 µM, […]",-39.08%
O=C(NCC1CCCN(Cc2cccc3nonc23)C1)c1ccc[nH]1 (stereo unspecified),Percent Effect,"30 µM, 30.03 µM",-46.2%
O=C(O)C(F)(F)F.O=C(O)C(F)(F)F.O=C(c1n[nH]c2c1CN(C1CCOC1)CC2)N1CCCC1 (stereo unspecified),Percent Effect,"30.3 µM, […]",8.032%
Cc1cccnc1NC(=O)C(C)Cn1nc(C(F)(F)F)cc1C (stereo unspecified),Percent Effect,"30 µM, 30.03 µM",53.66%
COCC(=O)N1CCCC(COc2ccccc2C)C1 (stereo unspecified),Percent Effect,"30 µM, 30.03 µM",-51.53%
COc1cccc(C(=O)N2CCc3nc(C4CCCN4)ncc3C2)c1.Cl (stereo unspecified),Percent Effect,"30.3 µM, […]",-17.69%
CCCS(=O)(=O)N1C[C@@H](c2ccccc2)[C@@]2(CCNC2=O)C1,Percent Effect,"30.3 µM, […]",-54.35%
Cc1cc(CN2CCC(CNS(=O)(=O)c3ccc(C)s3)CC2)c(C)o1,Percent Effect,"30.3 µM, […]",-7.383%
COc1cccc([C@@H]2N[C@H](c3nccs3)Cc3ccsc32)c1OC,Percent Effect,"30.3 µM, […]",100.1%
CNCC(=O)N1CCCC1c1cncc(Oc2ccc(F)cc2)n1.Cl (stereo unspecified),Percent Effect,"30.3 µM, […]",-5.938%
COc1ccc(C)cc1CN(Cc1nc(C)c(C)o1)C1CCN(C)C1 (stereo unspecified),Percent Effect,"30 µM, 30.03 µM",82.74%
CN(C)S(=O)(=O)c1cccc(CNc2cc(CO)ccc2Cl)c1,Percent Effect,"30.3 µM, […]",18.15%
CN(C)c1ncc(C2Nc3ccccc3C3=NCCCN32)cn1.Cl (stereo unspecified),Percent Effect,"30.3 µM, […]",-6.507%
